Experimental data: the supplement of paper PMC8728848
This is one part of a sample in which the strongest signals are shown more often than they occur.

Legend:
Test in all cases: glycan array binding signal (z-score within array); higher = stronger binding
Details in all cases: glycan notation: IUPAC condensed, linker removed; mutation: Y228W
[1] = molecular target: Fuc(a1-2)Gal(b1-3)GlcNAc(b1-3)[Neu5Ac(a2-6)Gal(b1-4)GlcNAc(b1-6)]Gal(b1-4)Glc
Summary of the method: (§1)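 Glycan array binding is given as a within-array Z-score, which can be read as non-binding when negative. The arrays, 3228 of them, came from the Consortium for Functional Glycomics database and were retained only where the protein sequence was available. Z-scores were averaged across arrays of the same protein sequence at different concentrations or buffers and across linkers.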

[2] = molecular target: Fuc(a1-2)Gal(b1-4)Glc
Summary of the method: as §1

[3] = molecular target: Fuc(a1-2)Gal(b1-4)GlcNAc(b1-3)Gal(b1-4)GlcNAc(b1-2)Man(a1-3)[Fuc(a1-2)Gal(b1-4)GlcNAc(b1-3)Gal(b1-4)GlcNAc(b1-2)Man(a1-6)]Man(b1-4)GlcNAc(b1-4)GlcNAc
Summary of the method: as §1

[4] = molecular target: Fuc(a1-2)Gal(b1-4)GlcNAc(b1-3)[Fuc(a1-3)[Gal(b1-4)]GlcNAc(b1-6)]Gal(b1-4)Glc
Summary of the method: as §1

[5] = molecular target: Fuc(a1-2)Gal(b1-4)GlcNAc(b1-6)GalNAc
Summary of the method: as §1

[6] = molecular target: Fuc(a1-2)Gal(b1-4)[Fuc(a1-3)]GlcNAc(b1-3)GalNAc
Summary of the method: as §1

[7] = molecular target: Fuc(a1-2)[Gal(a1-3)]Gal(b1-3)GlcNAc(b1-3)GalNAc
Summary of the method: as §1

[8] = molecular target: Fuc(a1-2)[Gal(a1-3)]Gal(b1-4)GlcNAc(b1-2)Man
Summary of the method: as §1

[9] = molecular target: Fuc(a1-2)[Gal(a1-3)]Gal(b1-4)[Fuc(a1-3)]GlcNAc
Summary of the method: as §1

[10] = molecular target: Fuc(a1-2)[GalNAc(a1-3)]Gal(b1-4)[Fuc(a1-3)]GlcNAc
Summary of the method: as §1

[11] = molecular target: Fuc(a1-2)[GalNAc(a1-3)]Gal(b1-4)[Fuc(a1-3)]GlcNAc(b1-3)GalNAc
Summary of the method: as §1

[12] = molecular target: Fuc(a1-3)[Gal(b1-4)]GlcNAc(b1-2)Man(a1-3)[Fuc(a1-3)[Gal(b1-4)]GlcNAc(b1-2)Man(a1-6)]Man(b1-4)GlcNAc(b1-4)[Fuc(a1-6)]GlcNAc
Summary of the method: as §1

[13] = molecular target: Fuc(a1-3)[Gal(b1-4)]GlcNAc(b1-3)Gal(b1-4)[Fuc(a1-3)]GlcNAc(b1-3)Gal(b1-4)[Fuc(a1-3)]GlcNAc
Summary of the method: as §1

[14] = molecular target: Fuc(a1-3)[Gal3S(b1-4)]GlcNAc6S
Summary of the method: as §1

[15] = molecular target: Gal(a1-3)Gal(b1-4)GlcNAc(b1-6)GalNAc
Summary of the method: as §1

[16] = molecular target: Gal(a1-3)[Gal(a1-4)]Gal(b1-4)GlcNAc
Summary of the method: as §1

[17] = molecular target: Gal(a1-4)Gal(b1-4)GlcNAc
Summary of the method: as §1

[18] = molecular target: Gal(b1-3)Gal(b1-4)GlcNAc
Summary of the method: as §1

[19] = molecular target: Gal(b1-3)GalNAc
Summary of the method: as §1

[20] = molecular target: Gal(b1-3)GalNAc(b1-3)Gal
Summary of the method: as §1

[21] = molecular target: Gal(b1-3)GalNAc(b1-4)Gal(b1-4)Glc
Summary of the method: as §1

[22] = molecular target: Gal(b1-3)GalNAc(b1-4)[Neu5Ac(a2-3)]Gal(b1-4)Glc
Summary of the method: as §1

[23] = molecular target: Gal(b1-3)GlcNAc
Summary of the method: as §1

[24] = molecular target: Gal(b1-3)GlcNAc(b1-2)Man
Summary of the method: as §1

[25] = molecular target: Gal(b1-3)GlcNAc(b1-3)Gal(b1-4)GlcNAc
Summary of the method: as §1

[26] = molecular target: Gal(b1-3)GlcNAc(b1-3)Gal(b1-4)GlcNAc(b1-2)Man(a1-3)[Gal(b1-3)GlcNAc(b1-3)Gal(b1-4)GlcNAc(b1-2)Man(a1-6)]Man(b1-4)GlcNAc(b1-4)GlcNAc
Summary of the method: as §1

[27] = molecular target: Gal(b1-4)GlcNAc(a1-6)Gal(b1-4)GlcNAc
Summary of the method: as §1

[28] = molecular target: Gal(b1-4)GlcNAc(b1-2)Man(a1-3)[Gal(b1-4)GlcNAc(b1-2)Man(a1-6)]Man(b1-4)GlcNAc(b1-4)[Fuc(a1-6)]GlcNAc
Summary of the method: as §1

[29] = molecular target: Gal(b1-4)GlcNAc(b1-2)[Gal(b1-4)GlcNAc(b1-6)]Man(a1-6)[GlcNAc(b1-4)][Gal(b1-4)GlcNAc(b1-2)Man(a1-3)]Man(b1-4)GlcNAc(b1-4)GlcNAc
Summary of the method: as §1

B1: Epa1-NP-mutant-Y228W (Candida glabrata), Q6VBJ0 (protein)
chain: MILNPALFLNKCVCIYTTLILLLLTNGGYATSSNDISLASKDPTTFPLGCSPDITTPKKGLSMELYSYDFRKKGSYPCWDAAYLDPNYPRTGYKSHRLLAKVDGVTGNINFYYHATKGCTPQLGHLPASYNYPKPLTMTNFTMLLYGYFRPKVTGFHTFTISADDLLFVNFGAGNAFDCCRRDSSADHFGNYQAYAIWGSKTAKDELTVHLDAGVYYPIRLFYNNREWDGALSFTFKTESNENTVSDFSEYFFSLDDTEEGCPGLISYDSSCASVKTSKIIGIDYHTETPNENLVPITKTIYHLGIPCTGTTTTPLCGSGFYDPLANKCVTINTSSTSSVTKTTSHTTSKEVSFHSSISSQKTLIPKSIPSPYGPIKSQSIPTEMETSSEISSSEYAFSDVISTPSHSPYTKKHSSLNSSSYTSTVIHSLTSYSISQGIFSTSLSEQNITSKSSTDKFSTATSMSNNITQSSIIISQFSTNNENYTTTSMHTSSDKISTETLNNSISTTTSILFSNSSTILKNNTTIISSDKDTHYHPVNPTIVCSTNKTEIICASITQPSISNSNNHWSSSVLKFNSTTVRSTLPSSAGSNETSINVPFSSSTESNTSTSSTSTSNSKMVRSTLPSSAGSNETSISVPFSSSTESNTSTSSTSTSNSKMVRSTLPSSAGSNETSINVPFSSSTESNTSTSSTSTSNSKTVRSTPFSSAGIIMTSLSQRNNKSASSYASSNSKCYNTADSCRKVHSTPSYLLTSSYTSEGVDYDCSLVSTKLKINDTNCVNNKHTTKSCLKTSVTTTIPTLEIKTARKSSSNTIGLHSYPTSSPNKSISSAPIIGYISSFKTIKTASPSYQTSDLTTITTITSLNNPGSTAVENTHESNDKSRKTSSNDISSKHSVIKETKDAVESSNKSHQTNTLKCSSIIIASSSHNSYESLGGTTLTLTLSKVYSPQNNDTLPFLEISEVNPSRTVLPESSKMMQYLTSTEERNKTARNTIATNIVSISTFHFEGEGNAIRMGYTQLLLMLIGIIVMNIGT
- glycan array binding signal (z-score) [1]: -0.437
- glycan array binding signal (z-score) [2]: -0.146
- glycan array binding signal (z-score) [3]: 0.051
- glycan array binding signal (z-score) [4]: -0.169
- glycan array binding signal (z-score) [5]: 0.006
- glycan array binding signal (z-score) [6]: -0.204
- glycan array binding signal (z-score) [7]: -0.019
- glycan array binding signal (z-score) [8]: -0.304
- glycan array binding signal (z-score) [9]: -0.288
- glycan array binding signal (z-score) [10]: -0.138
- glycan array binding signal (z-score) [11]: -0.1
- glycan array binding signal (z-score) [12]: 0.029
- glycan array binding signal (z-score) [13]: -0.169
- glycan array binding signal (z-score) [14]: 0.109
- glycan array binding signal (z-score) [15]: -0.035
- glycan array binding signal (z-score) [16]: -0.336
- glycan array binding signal (z-score) [17]: -0.087
- glycan array binding signal (z-score) [18]: 7.29
- glycan array binding signal (z-score) [19]: 2.78
- glycan array binding signal (z-score) [20]: 2.53
- glycan array binding signal (z-score) [21]: 15
- glycan array binding signal (z-score) [22]: 4.99
- glycan array binding signal (z-score) [23]: -0.24
- glycan array binding signal (z-score) [24]: -0.27
- glycan array binding signal (z-score) [25]: -0.333
- glycan array binding signal (z-score) [26]: -0.274
- glycan array binding signal (z-score) [27]: 3.19
- glycan array binding signal (z-score) [28]: 0.093
- glycan array binding signal (z-score) [29]: -0.205
